Measurements taken from the supplement of paper PMC9262897, “Low-cost anti-mycobacterial drug discovery using engineered E. coli” (Nature Communications, 2022).
Structures can show the parent of a compound that is named as a salt. ± gives the standard deviation of the averaged measurements.

Tests used:
Test in all cases: growth (OD600 after 10 h); higher = more growth (less inhibition)
[1] = test system: E. coli TESEC Alr+ wild-type control; conditions: compound 0.1 mM; raw OD600 reference: median of DMSO wells 0.241, cell-free background 0.041
Experimental: (§1)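 TESEC Mtb Alr E. coli, or the Alr+ wild-type control, in 384-well plates with Prestwick library compounds at 0.1 mM and 1% DMSO, across arabinose induction levels of 1E3 to 1E7 nM. Growth is read as OD600 after 10 h at 37 °C in triplicate biological replicates.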

E. coli TESEC Mtb Alr [2] = conditions: compound 0.1 mM
Experimental: as §1

E. coli TESEC Mtb Asd = conditions: compound 0.1 mM
Experimental: (§2)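 TESEC E. coli strains in which the native enzyme is deleted and replaced by arabinose-inducible Mtb Asd, DapB, CysH or TrpD, each grown in its selective medium. Strains were screened against the Prestwick library at 0.1 mM and 1% DMSO in 384-well format at low and high arabinose induction. Growth is read as OD600 after 10 h in triplicate.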

E. coli TESEC Mtb DapB = conditions: compound 0.1 mM
Experimental: as §2

E. coli TESEC Mtb Alr [3] = conditions: compound 0.1 mM; remark: listed apart in the source
Experimental: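 TESEC Mtb Alr E. coli (ΔaraC ΔtolC ΔentC Δalr ΔdadX, arabinose-inducible Mtb Alr) or the Alr+ wild-type control strain, grown in defined M9-fructose medium without D-alanine in 96-well plates with Prestwick library compounds at 0.1 mM and 1% DMSO. Low Alr induction is 0.1 µM arabinose and high induction is 10 mM arabinose.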

[4] = arabinose 1000 nM, raw OD600 reference: median of DMSO wells 0.294, cell-free background 0.041
[5] = arabinose 10000 nM, raw OD600 reference: median of DMSO wells 0.264, cell-free background 0.041
[6] = arabinose 100000 nM, raw OD600 reference: median of DMSO wells 0.201, cell-free background 0.041
[7] = arabinose 1000000 nM, raw OD600 reference: median of DMSO wells 0.193, cell-free background 0.041
[8] = arabinose 10000000 nM, raw OD600 reference: median of DMSO wells 0.146, cell-free background 0.041
[9] = arabinose induction (level): High, raw OD600 reference: median of DMSO wells 0.331, cell-free background 0.041
[10] = arabinose induction (level): Low, raw OD600 reference: median of DMSO wells 0.417, cell-free background 0.041
[11] = arabinose induction (level): High, raw OD600 reference: median of DMSO wells […], cell-free background 0.041
[12] = arabinose induction (level): Low, raw OD600 reference: median of DMSO wells 0.227, cell-free background 0.041
[13] = arabinose 100 nM, raw OD600 reference: median of DMSO wells 0.413, cell-free background 0.052
[14] = arabinose 10000000 nM, raw OD600 reference: median of DMSO wells […], cell-free background 0.052

SMILES	growth [1]	growth (E. coli TESEC Mtb Alr [2]; [4])	growth (E. coli TESEC Mtb Alr [2]; [5])	growth (E. coli TESEC Mtb Alr [2]; [6])	growth (E. coli TESEC Mtb Alr [2]; [7])	growth (E. coli TESEC Mtb Alr [2]; [8])	growth (E. coli TESEC Mtb Asd; [9])	growth (E. coli TESEC Mtb Asd; [10])	growth (E. coli TESEC Mtb DapB; [11])	growth (E. coli TESEC Mtb DapB; [12])	growth (E. coli TESEC Mtb Alr [3]; [13])	growth (E. coli TESEC Mtb Alr [3]; [14])
CC(Cc1ccc(O)cc1)NCC(O)c1cc(O)cc(O)c1 (stereo unspecified) [Fenoterol hydrobromide]	0.241 ± 0.0046	0.283 ± 0.02	0.266 ± 0.0076	0.184 ± 0.0055	0.19 ± 0.0033	0.143 ± 0.0091	0.298 ± 0.046	0.419 ± 0.025	0.201 ± 0.017	0.235 ± 0.05	0.406 ± 0.011	0.344 ± 0.0099
C[C@]12CC[C@@H](O)C[C@@H]1CC[C@@H]1[C@@H]2CC[C@]2(C)C(=O)CC[C@@H]12 [Androsterone]	0.117 ± 0.0044	0.123 ± 0.002	0.212 ± 0.012	0.118 ± 0.0038	0.0932 ± 0.0027	0.0878 ± 0.0015	0.148 ± 0.026	0.324 ± 0.044	0.141 ± 0.013	0.138 ± 0.011	0.3429 ± 0.0014	0.0883 ± 0.011
O=c1c2ccccc2[se]n1-c1ccccc1 [Ebselen]	0.067 ± 0.0015	0.295 ± 0.02	0.261 ± 0.0064	0.236 ± 0.027	0.224 ± 0.017	0.164 ± 0.0046	0.0698 ± 0.0046	0.061 ± 0.008	0.22 ± 0.027	0.249 ± 0.014	0.355 ± 0.009	0.346 ± 0.0078
CC(=O)O[C@H]1C[C@@H]2CC[C@@H]3[C@H](CC[C@@]4(C)[C@H]3C[C@H]([N+]3(C)CCCCC3)[C@@H]4OC(C)=O)[C@@]2(C)C[C@@H]1[N+]1(C)CCCCC1 [Pancuronium bromide]	0.232 ± 0.0035	0.318 ± 0.0065	0.2563 ± 0.0013	0.194 ± 0.021	0.168 ± 0.0052	0.154 ± 0.0046	0.242 ± 0.064	0.407 ± 0.014	0.191 ± 0.026	0.203 ± 0.055	0.421 ± 0.026	0.349 ± 0.019
C#C[C@]1(O)CC[C@H]2[C@@H]3CCC4=CC(=O)CCC4=C3C=C[C@@]21CC [Gestrinone]	0.13 ± 0.0014	0.195 ± 0.02	0.18 ± 0.0068	0.173 ± 0.0028	0.105 ± 0.011	0.134 ± 0.0068	0.216 ± 0.065	0.253 ± 0.12	0.179 ± 0.015	0.212 ± 0.013	0.374 ± 0.0073	0.165 ± 0.03
COP(=O)(OC)C(O)C(Cl)(Cl)Cl (stereo unspecified) [Trichlorfon]	0.249 ± 0.0088	0.293 ± 0.0065	0.248 ± 0.0076	0.199 ± 0.015	0.181 ± 0.0066	0.146 ± 0.0059	0.348 ± 0.072	0.363 ± 0.079	0.208 ± 0.028	0.272 ± 0.071	0.412 ± 0.012	0.257 ± 0.17
CCC(=O)O[C@H]1CC[C@H]2[C@@H]3CCC4=CC(=O)CC[C@]4(C)[C@H]3CC[C@]12C [Testosterone propionate]	0.157 ± 0.016	0.145 ± 0.0086	0.261 ± 0.0051	0.12 ± 0.0075	0.107 ± 0.0037	0.117 ± 0.015	0.336 ± 0.065	0.454 ± 0.04	0.214 ± 0.0086	0.189 ± 0.002	0.269 ± 0.18	0.148 ± 0.025
O=C(CCCN1CCC2(CC1)C(=O)NCN2c1ccccc1)c1ccc(F)cc1 [Spiperone]	0.214 ± 0.0064	0.273 ± 0.019	0.276 ± 0.011	0.1711 ± 0.0014	0.169 ± 0.0073	0.149 ± 0.0039	0.274 ± 0.066	0.43 ± 0.042	0.188 ± 0.013	0.218 ± 0.038	0.409 ± 0.0039	0.354 ± 0.027
